Assay results: PubChem BioAssay (NCATS)
Where “and” joins values, the source holds several entries; their conditions need not be identical. Identical values can stand only once. Results filed as inconclusive are left out. Calls of active or inactive are those of the source. Unless noted, calls follow the shape of the dose curve; as a rule, active = well fitted curve in the direction sought with a large enough effect; inconclusive = small, poorly fitted or top-dose-only effect, or another doubt; inactive = no such curve, though single readings can be large; an effect the other way counts as inactive or inconclusive.

Tests used:
[1] = Cell Viability - BJ (AID 421; calls by dose curve;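 also: potency is read from the fitted curve at half-maximal effect; cells exposed to compound for 40 hours at 37 °C before readout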); conditions: BJ fibroblast viability, qHTS
Summary of the method: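 Cytotoxicity as drop in intracellular ATP (CellTiter-Glo, 20 min RT) after 40 hr compound exposure of BJ fibroblasts at 37 °C. Titrations scaled between DMSO and 100 uM tamoxifen, Hill-fitted for AC50.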

[2] = Cell Viability - Jurkat (AID 426;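 active = dose-dependent loss of cell ATP signal giving a full or clear fitted curve, ranked by lower potency value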;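 also: potency is read from the fitted curve at half-maximal effect; cells exposed to compound for 40 hours at 37 °C before ATP read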); conditions: qHTS
Summary of the method: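 Jurkat (Clone E6-1) cells, 5000/well in complete medium, exposed to compounds for 40 hr at 37C; intracellular ATP measured by CellTiter-Glo luminescence after 20 min at room temperature. AC50 from Hill fits.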

[3] = Cell Viability - Hek293 (AID 427;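 active = compounds whose dose-response curve shows a full or clear partial loss of cell viability, called from curve shape rather than a numeric limit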;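 also: potency is read from the fitted curve at half-maximal effect; cells exposed to compound for 40 hours at 37 °C before reading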); conditions: qHTS
Summary of the method: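 Luminescent ATP content (CellTiter-Glo, 20 min at room temperature) was measured after a 40 hr, 37 °C compound exposure of HEK293 cells. AC50 values came from Hill-equation fits of qHTS concentration-response data normalized to DMSO and 100 uM tamoxifen.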

[4] = Cell Viability - HepG2 (AID 433; calls by dose curve;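 also: potency is read from the fitted curve at half-maximal effect; potency for ATP loss meaning cytotoxicity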); conditions: qHTS
Summary of the method: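 ATP luminescence (CellTiter-Glo) after 40 h compound exposure, 37 °C, HepG2, 1500 cells/well, complete medium. Normalized: DMSO = basal, 100 uM tamoxifen = 100% inhibition. AC50 via standard Hill equation.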

[5] = Cell Viability - SK-N-SH (AID 435; calls by dose curve; also: potency is read from the fitted curve at half-maximal effect); conditions: SK-N-SH neuroblastoma cell viability qHTS
Summary of the method: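 CellTiter-Glo ATP luminescence, 20 min RT read; cells pre-plated 5 hr, compound 40 hr at 37 °C, 1500 cells/well, complete medium. Normalized DMSO = 0, 100 uM tamoxifen = 100% inhibition; Hill-fit AC50.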

[6] = Cellular Toxicity (caspase-3) HUV-EC-C (AID 656); conditions: HUV-EC-C cells, caspase-3 activation (apoptosis), vehicle = 0, 100 µM tamoxifen = 100%; series mostly up to 92.2 µM;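 also: 0% = DMSO basal and 100% = 100 µM tamoxifen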
Summary of the method: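 Luminescent caspase-3/7 activation (aminoluciferin substrate cleavage) in HUV-EC-C cells after 16 hr compound exposure, 37°C. Signal normalized to DMSO basal and 100 uM tamoxifen as 100%; AC50 from concentration-response fitted with the Hill equation.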

[7] = Cellular Toxicity (caspase-3) SHSY5Y (AID 657); conditions: SH-SY5Y caspase-3 activation, DMSO zero, 10 µM staurosporine = 100%; series mostly up to 91.7 µM
Summary of the method: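 Luminescent caspase-3/7 readout (aminoluciferin release) in SH-SY5Y cells after 16 h compound exposure in complete medium. Activity scaled between DMSO basal and 10 uM staurosporine as 100%; concentration-response fitted to Hill equation for AC50.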

[8] = Cellular Toxicity (caspase-3) MRC-5 (AID 659); conditions: MRC-5 cells, luminescence, normalized: DMSO 0%, 10 µM staurosporine 100%; series mostly up to 91.7 µM
Summary of the method: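 Luminescence from caspase-cleaved aminoluciferin substrate (Caspase-Glo 3/7, 1 hr RT) reports caspase 3/7 activity in MRC-5 lung fibroblasts after 16 hr compound exposure. Normalized to DMSO basal and 10 uM staurosporine as 100%; AC50 from Hill fits.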

[9] = MultiTox-Fluor Cytotoxicity Assay - LYMP1-002 - Live Cells (AID 955); conditions: LYMP1-002 lymphoblastoid live-cell protease fluorescence viability; series mostly up to 46.1 µM; also: % is scaled to controls: 0 for no effect and ±100 for the full control effect
Summary of the method: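 Human lymphoblastoid LYMP1-002 cells, 2500/well, treated 16 h at 37 C in complete medium. Live-cell protease activity via GF-AFC fluorescence (Ex/Em 405/510) after 60 min reagent incubation; AC50 from Hill fits.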

[10] = Cell Viability - LYMP1-003 - Assay at 24 hr (AID 963); conditions: LYMP1-003 lymphoblastoid cell viability; series mostly up to 92.2 µM;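 also: plate controls were DMSO only for no effect and tetraoctylammonium bromide positive control for full effect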
Summary of the method: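 Human lymphoblastoid LYMP1-003 cells, 2500/well, treated 24 h at 37 C in complete medium. Viability read as intracellular ATP by CellTiter-Glo luminescence after 30 min at room temperature; AC50 from Hill-equation fits of qHTS concentration-response.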

[11] = Cell Viability - LYMP2-009 (AID 968); conditions: LYMP2-009 lymphoblastoid cell viability; series mostly up to 92.2 µM;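 also: 0% = DMSO alone and the full-kill end = tetraoctylammonium bromide at 92 µM; nearly all actives have a fitted effect of over 55% in size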
[12] = Cell Viability - LYMP2-017 (AID 972); conditions: LYMP2-017 lymphoblastoid cell viability; series mostly up to 92.2 µM; also: % is scaled to controls: 0 for no effect and ±100 for the full control effect; nearly all actives have a fitted effect of over 55% in size
Summary of the method: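 LYMP2-017 human lymphoblastoid cells (2500/well) settled 5 hr at 37 C, then exposed to compound 24 hr at 37 C in complete medium. Viability taken as intracellular ATP by CellTiter-Glo luminescence after 30 min at RT; AC50 from Hill fits.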

[13] = Cell Viability - LYMP2-025 (AID 976); conditions: LYMP2-025 lymphoblastoid cell viability; series mostly up to 92.2 µM;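 also: plate controls were DMSO only for no effect and tetraoctylammonium bromide control for full effect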
Summary of the method: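 Human lymphoblastoid LYMP2-025 cells, 2500/well, exposed 24 h at 37 C in complete medium in 1536-well qHTS. Viability as cellular ATP by CellTiter-Glo luminescence; AC50 from Hill fits of concentration-response data.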

[14] = Cell Viability - LYMP2-016 (AID 984); conditions: LYMP2-016 lymphoblastoid cell viability, qHTS; series mostly up to 92.2 µM; also: % is scaled to controls: 0 for no effect and ±100 for the full control effect; nearly all actives have a fitted effect of over 55% in size
Summary of the method: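 qHTS, 1536-well: 2500 LYMP2-016 cells/well, 5 hr 37 C, compound added, 24 hr 37 C, CellTiter-Glo 30 min RT, luminescence. Tetraoctylammonium bromide positive control. AC50 via Hill fit.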

[15] = Cell Viability - LYMP2-024 (AID 988); conditions: LYMP2-024 lymphoblastoid cell viability; series mostly up to 92.2 µM;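 also: plate controls were DMSO only for no effect and 92 µM tetraoctylammonium bromide for full effect; nearly all actives have a fitted effect of over 60% in size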
Summary of the method: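 Human lymphoblastoid LYMP2-024 cells (2500/well) rested 5 hr, then treated with compound for 24 hr at 37 C in complete medium. Viability was measured as intracellular ATP by CellTiter-Glo luminescence. AC50 values came from Hill-equation fits.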

[16] = qHTS Assay for Identification of Small Molecule Inducers of Hypoxia Response (AID 2120; active = well fitted curve in the direction sought with a large enough effect in the signal ratio, with a control signal flat, not every such curve was filed as active; the % refers to the signal ratio; also: 0% is about no effect); conditions: hypoxia response reporter cells, beta-lactamase ratio readout; series mostly up to 104 µM
Summary of the method: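 HRE-bla ME-180 cells in Opti-MEM with 0.5% dialyzed FBS, pre-plated 4-5 h, then compound titration for 17 h at 37 degrees Celsius. CCF4 loaded 2.5 h at room temperature; 460/530 nm ratio gave %Activity and AC50 for induction.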

[17] = qHTS assay for small molecule agonists of retinoid X receptor alpha signaling (AID 588544); conditions: HEK293T RXRa-UAS-bla, beta-lactamase reporter, 18 h; 530 nm emission
[18] = target: Peroxisome proliferator-activated receptor alpha (Homo sapiens) (UniProt Q07869); assay: qHTS assay for small molecule agonists of the peroxisome proliferator-activated receptor alpha (PPARalpha) signaling pathway (AID 651778); conditions: PathHunter PPARalpha complementation, chemiluminescence, 6 h; stronger effect = higher value; also: % of control where 0% means no effect
Summary of the method: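 Cells plated at 2,000/well and held overnight at 37 C, 5% CO2, then compound added by pin tool for 6 hr; after PathHunter detection reagent and 60 min at room temperature, chemiluminescence from enzyme complementation was read.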

[19] = qHTS assay for small molecule agonists of the antioxidant response element (ARE) signaling pathway measured by Nrf2-dependant transcriptional activity - cell viability counter screen (AID 720653; active = well fitted curve in the direction sought with a large enough effect in the repeat runs; an effect the other way counts as inactive or inconclusive; also: % is scaled to controls: 0 for no effect and ±100 for the full control effect); conditions: ARE-bla HepG2 viability, CellTiter-Glo ATP luminescence, 16 h; stronger effect = lower value
Summary of the method: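 ARE-bla HepG2 cells (2,000/well) rested 5 hrs at 37C/5% CO2, then exposed to compounds in DMSO for 16 hrs. Viability was read in the same wells as intracellular ATP by luminescence, 30 min at room temperature after reagent addition.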

[20] = Cell Viability - Renal Proximal Tubule (AID 545); conditions: renal proximal tubule cells viability; series mostly up to 91.7 µM;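 also: 0% = DMSO only and -100% = 100 µM tamoxifen; nearly all actives have a fitted effect of over 40% in size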
Summary of the method: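 Rat kidney proximal tubule cells, freshly isolated; 1000 cells/well, 5 hr settle, compound 40 hr 37 °C. CellTiter-Glo 20 min RT, luminescence read. AC50 by standard Hill fit.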

Sequence of Peroxisome proliferator-activated receptor alpha (Homo sapiens) (Q07869 whole entry, looked up): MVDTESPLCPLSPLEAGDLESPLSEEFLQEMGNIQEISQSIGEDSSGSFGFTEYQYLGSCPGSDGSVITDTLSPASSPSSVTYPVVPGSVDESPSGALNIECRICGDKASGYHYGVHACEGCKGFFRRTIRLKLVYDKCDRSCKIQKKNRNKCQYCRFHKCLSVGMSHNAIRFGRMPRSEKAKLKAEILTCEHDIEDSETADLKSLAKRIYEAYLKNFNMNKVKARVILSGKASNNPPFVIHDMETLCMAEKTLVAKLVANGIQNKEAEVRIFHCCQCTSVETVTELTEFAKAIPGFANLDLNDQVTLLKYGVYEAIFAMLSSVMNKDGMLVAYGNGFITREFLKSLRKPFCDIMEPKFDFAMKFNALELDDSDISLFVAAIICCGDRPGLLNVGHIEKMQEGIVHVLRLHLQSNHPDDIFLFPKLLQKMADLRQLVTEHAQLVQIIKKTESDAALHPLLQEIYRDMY

CCCCNC(=O)n1c(NC(=O)OC)nc2ccccc21
inactive: Potency [1] > 92 µM | Potency [3] > 92 µM | Potency [4] > 92 µM | Potency [5] > 92 µM | outcome [6] | outcome [7] | outcome [8] | outcome [9] | outcome [10] | Potency [11] | Potency [12] | Potency [13] | Potency [14] | Potency [15] | Potency [16] | max response [18] 0.197% and 0.6% | max response [19] 2.42% and 7.38%
active: Potency [2] 3.28 µM
14.8%: max response [17]

CC(C)(Cl)Cl
inactive: Potency [1] > 92 µM | Potency [2] > 92 µM | Potency [3] > 92 µM | Potency [4] > 92 µM | Potency [5] > 92 µM | outcome [20] | outcome [6] | outcome [7] | outcome [8] | outcome [9] | outcome [10] | Potency [11] | Potency [12] | Potency [13] | Potency [14] | Potency [15] | Potency [16] | max response [18] -2.59% | max response [19] -1.91%
-10.7%: max response [17]

CC(C)(C)C(O)(CCc1ccc(Cl)cc1)Cn1cncn1 (centres undefined)
-9.24% and 6.75%: max response [17]
inactive: Potency [1] > 92 µM | Potency [2] > 92 µM | Potency [3] > 92 µM | Potency [4] > 92 µM | Potency [5] > 92 µM | outcome [20] | outcome [6] | outcome [7] | outcome [8] | outcome [9] | outcome [10] | Potency [11] | Potency [12] | Potency [13] | Potency [14] | Potency [15] | Potency [16] | max response [18] -3.73% and 1.11% | max response [19] -4.58% and -0.482%

CSSC
1.16%: max response [17]
inactive: Potency [1] > 92 µM | Potency [2] > 92 µM | Potency [3] > 92 µM | Potency [4] > 92 µM | Potency [5] > 92 µM | outcome [20] | outcome [6] | outcome [7] | outcome [8] | outcome [9] | outcome [10] | Potency [11] | Potency [12] | Potency [13] | Potency [14] | Potency [15] | Potency [16] | max response [18] -6.95% | max response [19] 1.42%

Oc1cc(Cl)ccc1Cl
inactive: Potency [1] > 92 µM | Potency [2] > 92 µM | Potency [3] > 92 µM | Potency [4] > 92 µM | Potency [5] > 92 µM | outcome [20] | outcome [6] | outcome [7] | outcome [8] | outcome [9] | outcome [10] | Potency [11] | Potency [12] | Potency [13] | Potency [14] | Potency [15] | Potency [16] | max response [18] -3.18% and 0.376% | max response [19] 14.5% and -2.04%
-10.2% and -8.32%: max response [17]

O=[N+]([O-])c1cc(Cl)c(Cl)cc1Cl
10.7%: max response [17]
inactive: Potency [1] > 92 µM | Potency [2] > 92 µM | Potency [3] > 92 µM | Potency [4] > 92 µM | Potency [5] > 92 µM | outcome [20] | outcome [6] | outcome [7] | outcome [8] | outcome [9] | outcome [10] | Potency [11] | Potency [12] | Potency [13] | Potency [14] | Potency [15] | Potency [16] | max response [18] -8.71% | max response [19] -7.17%
